Measurements reported in the supplement of paper PMC11732987, “Enantioselective OTUD7B fragment discovery through chemoproteomics screening and high-throughput optimisation” (Communications Chemistry, 2025).

Tests used:
Test in all cases: log2 ratio of Biotin-Ahx-Ub-VS probe labelling (fragment/DMSO); higher = less target engagement (more negative = stronger competition), active = hit call of the paper (q ≤ 0.05, log2 ratio ≤ -1)
Settings in all cases: compound concentration: 200 uM; treatment time: 3 h
[1] = target: T1, USP42 (UniProt Q9H9J4)
T1 sequence (whole entry): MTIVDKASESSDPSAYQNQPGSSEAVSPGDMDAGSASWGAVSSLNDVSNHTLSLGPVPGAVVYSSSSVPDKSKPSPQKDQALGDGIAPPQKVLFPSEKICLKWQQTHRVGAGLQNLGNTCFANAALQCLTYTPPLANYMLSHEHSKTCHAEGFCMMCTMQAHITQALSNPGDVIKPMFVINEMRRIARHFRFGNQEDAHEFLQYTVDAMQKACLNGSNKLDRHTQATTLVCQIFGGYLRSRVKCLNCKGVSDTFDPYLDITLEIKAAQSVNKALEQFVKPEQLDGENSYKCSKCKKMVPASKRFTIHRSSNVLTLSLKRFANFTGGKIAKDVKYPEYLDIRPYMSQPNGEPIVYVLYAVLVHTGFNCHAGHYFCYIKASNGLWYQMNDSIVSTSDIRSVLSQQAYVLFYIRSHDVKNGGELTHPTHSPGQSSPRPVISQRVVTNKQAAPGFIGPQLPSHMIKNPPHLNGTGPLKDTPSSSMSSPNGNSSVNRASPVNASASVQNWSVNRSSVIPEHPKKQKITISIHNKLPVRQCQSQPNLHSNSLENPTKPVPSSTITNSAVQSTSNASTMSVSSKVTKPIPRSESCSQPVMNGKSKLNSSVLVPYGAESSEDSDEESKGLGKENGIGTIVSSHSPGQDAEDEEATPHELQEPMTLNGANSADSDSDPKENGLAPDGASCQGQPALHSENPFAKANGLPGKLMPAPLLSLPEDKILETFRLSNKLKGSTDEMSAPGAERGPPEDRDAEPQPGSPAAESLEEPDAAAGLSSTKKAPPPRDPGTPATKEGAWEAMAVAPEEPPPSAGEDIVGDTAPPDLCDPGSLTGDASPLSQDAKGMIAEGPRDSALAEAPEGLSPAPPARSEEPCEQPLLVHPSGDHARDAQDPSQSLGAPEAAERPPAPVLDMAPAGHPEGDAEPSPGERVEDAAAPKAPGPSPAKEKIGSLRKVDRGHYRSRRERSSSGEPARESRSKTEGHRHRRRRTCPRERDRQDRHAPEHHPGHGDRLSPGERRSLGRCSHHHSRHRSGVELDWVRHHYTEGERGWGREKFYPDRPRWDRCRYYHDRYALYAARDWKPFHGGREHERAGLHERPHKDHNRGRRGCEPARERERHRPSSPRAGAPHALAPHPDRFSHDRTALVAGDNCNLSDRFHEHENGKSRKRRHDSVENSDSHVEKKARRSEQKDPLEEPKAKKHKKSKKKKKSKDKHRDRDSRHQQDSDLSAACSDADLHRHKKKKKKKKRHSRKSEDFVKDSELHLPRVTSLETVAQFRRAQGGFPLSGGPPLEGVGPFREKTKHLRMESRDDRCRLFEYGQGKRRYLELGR
Procedure, shortened: (§1)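 Labelling with Biotin-Ahx-Ub-VS (0.5 µM final, 1 h) followed a 3 h triplicate treatment of HEK293T lysate (495 µg per sample, Tris/CHAPS/IGEPAL buffer with protease inhibitors) with fragment at 200 µM or vehicle. Labelled DUBs were NeutrAvidin-enriched, digested with LysC and trypsin, and run by diaPASEF LC-MS/MS. The values, average log2 fragment/vehicle ratios by unpaired t-test, come from global-median-normalised Spectronaut label-free quantities. Proteins with ≥2 unique peptides were used.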

[2] = target: USP46 (UniProt P62068)
Procedure, shortened: as §1

[3] = target: T2, USP47 (UniProt Q96K76)
T2 sequence (whole entry): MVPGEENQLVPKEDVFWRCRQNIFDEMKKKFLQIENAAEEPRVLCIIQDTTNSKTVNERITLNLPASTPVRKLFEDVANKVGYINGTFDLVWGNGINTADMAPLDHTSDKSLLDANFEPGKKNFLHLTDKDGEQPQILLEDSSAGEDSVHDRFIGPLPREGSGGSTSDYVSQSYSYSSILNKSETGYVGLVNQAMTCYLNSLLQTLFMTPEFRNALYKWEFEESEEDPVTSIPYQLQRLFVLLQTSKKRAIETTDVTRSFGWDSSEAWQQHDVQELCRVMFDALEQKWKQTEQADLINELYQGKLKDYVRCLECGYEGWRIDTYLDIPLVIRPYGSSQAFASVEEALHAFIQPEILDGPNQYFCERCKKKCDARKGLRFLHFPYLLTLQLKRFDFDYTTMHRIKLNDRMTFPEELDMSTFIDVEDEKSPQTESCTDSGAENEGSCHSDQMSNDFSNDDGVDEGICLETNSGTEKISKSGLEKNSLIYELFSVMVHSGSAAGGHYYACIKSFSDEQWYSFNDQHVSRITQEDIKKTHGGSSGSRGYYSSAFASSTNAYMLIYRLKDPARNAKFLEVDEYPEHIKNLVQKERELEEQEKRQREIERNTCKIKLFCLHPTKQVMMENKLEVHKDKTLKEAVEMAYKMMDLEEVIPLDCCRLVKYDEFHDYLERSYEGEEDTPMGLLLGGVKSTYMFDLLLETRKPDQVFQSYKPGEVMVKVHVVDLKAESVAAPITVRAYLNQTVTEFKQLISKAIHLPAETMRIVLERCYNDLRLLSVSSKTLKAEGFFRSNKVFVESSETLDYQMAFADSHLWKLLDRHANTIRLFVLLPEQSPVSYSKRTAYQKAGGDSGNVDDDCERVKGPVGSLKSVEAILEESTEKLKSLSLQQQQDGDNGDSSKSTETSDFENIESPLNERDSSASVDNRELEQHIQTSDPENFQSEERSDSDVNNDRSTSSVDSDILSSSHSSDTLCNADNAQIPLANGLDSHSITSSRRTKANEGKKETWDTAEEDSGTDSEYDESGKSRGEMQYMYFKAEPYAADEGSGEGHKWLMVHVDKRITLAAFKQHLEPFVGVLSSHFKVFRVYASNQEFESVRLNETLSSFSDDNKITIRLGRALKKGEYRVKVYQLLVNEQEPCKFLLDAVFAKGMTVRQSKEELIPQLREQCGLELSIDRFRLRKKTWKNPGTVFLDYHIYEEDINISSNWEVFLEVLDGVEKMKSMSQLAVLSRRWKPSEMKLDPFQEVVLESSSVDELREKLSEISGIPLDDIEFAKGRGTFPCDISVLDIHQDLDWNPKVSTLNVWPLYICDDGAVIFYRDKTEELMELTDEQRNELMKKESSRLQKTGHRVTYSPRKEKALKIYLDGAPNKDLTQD
Procedure, shortened: as §1

[4] = target: T3, USP48 (UniProt Q86UV5)
T3 sequence (whole entry): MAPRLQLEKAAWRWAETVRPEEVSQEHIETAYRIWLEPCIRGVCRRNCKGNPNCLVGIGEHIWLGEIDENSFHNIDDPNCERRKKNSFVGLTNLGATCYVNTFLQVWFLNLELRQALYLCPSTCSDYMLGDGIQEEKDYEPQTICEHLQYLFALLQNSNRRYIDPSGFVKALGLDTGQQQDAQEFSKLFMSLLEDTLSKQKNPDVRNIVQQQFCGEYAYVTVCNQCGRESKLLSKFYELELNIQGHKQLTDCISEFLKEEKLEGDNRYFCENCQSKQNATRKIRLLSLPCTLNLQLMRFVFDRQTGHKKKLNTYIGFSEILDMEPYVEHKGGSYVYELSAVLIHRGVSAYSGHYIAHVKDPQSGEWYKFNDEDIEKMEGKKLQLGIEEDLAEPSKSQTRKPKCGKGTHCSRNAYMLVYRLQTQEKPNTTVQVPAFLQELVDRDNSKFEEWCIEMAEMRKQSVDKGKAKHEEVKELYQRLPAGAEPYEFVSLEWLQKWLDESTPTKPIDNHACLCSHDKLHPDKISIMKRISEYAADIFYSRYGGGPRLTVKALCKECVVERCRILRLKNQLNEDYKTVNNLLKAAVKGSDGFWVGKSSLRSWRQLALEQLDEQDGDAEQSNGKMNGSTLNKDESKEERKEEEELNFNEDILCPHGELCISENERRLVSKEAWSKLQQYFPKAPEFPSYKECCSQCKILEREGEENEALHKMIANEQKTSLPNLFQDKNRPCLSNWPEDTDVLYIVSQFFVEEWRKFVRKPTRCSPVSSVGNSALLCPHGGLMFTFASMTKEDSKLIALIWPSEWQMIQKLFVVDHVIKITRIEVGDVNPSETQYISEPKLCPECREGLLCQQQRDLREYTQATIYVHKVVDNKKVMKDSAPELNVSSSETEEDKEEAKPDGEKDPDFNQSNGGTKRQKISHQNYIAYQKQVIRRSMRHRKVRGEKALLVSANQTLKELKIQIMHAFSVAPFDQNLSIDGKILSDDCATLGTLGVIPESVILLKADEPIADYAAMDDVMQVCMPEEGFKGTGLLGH
Procedure, shortened: as §1

[5] = target: T4, USP5 (UniProt P45974)
T4 sequence (whole entry): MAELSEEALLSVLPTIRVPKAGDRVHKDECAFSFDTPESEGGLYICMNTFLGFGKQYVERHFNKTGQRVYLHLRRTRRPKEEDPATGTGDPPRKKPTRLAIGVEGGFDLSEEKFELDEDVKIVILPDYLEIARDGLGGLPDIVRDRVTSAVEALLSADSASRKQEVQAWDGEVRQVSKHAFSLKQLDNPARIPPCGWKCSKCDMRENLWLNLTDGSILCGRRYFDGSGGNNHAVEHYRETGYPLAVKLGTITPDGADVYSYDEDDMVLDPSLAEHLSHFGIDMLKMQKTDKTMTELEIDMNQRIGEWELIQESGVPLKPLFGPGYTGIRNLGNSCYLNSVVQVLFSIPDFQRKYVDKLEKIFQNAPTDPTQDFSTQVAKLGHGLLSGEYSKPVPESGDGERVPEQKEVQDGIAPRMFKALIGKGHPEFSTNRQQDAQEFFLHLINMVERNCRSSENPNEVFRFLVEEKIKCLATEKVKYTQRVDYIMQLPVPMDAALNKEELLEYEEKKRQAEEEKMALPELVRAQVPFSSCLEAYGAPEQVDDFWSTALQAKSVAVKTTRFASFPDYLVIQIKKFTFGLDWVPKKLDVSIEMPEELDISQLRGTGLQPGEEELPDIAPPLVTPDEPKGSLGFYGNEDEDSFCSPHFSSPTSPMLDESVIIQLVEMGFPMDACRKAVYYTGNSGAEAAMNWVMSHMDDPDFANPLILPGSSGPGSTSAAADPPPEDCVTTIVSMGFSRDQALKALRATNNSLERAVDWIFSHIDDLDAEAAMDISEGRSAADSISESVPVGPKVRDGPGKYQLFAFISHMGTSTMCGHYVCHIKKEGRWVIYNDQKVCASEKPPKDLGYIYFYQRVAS
Procedure, shortened: as §1

[6] = target: USP54 (UniProt Q70EL1)
Procedure, shortened: as §1

[7] = target: USP7 (UniProt Q93009)
Procedure, shortened: as §1

[8] = target: T5, USP8 (UniProt P40818)
T5 sequence (whole entry): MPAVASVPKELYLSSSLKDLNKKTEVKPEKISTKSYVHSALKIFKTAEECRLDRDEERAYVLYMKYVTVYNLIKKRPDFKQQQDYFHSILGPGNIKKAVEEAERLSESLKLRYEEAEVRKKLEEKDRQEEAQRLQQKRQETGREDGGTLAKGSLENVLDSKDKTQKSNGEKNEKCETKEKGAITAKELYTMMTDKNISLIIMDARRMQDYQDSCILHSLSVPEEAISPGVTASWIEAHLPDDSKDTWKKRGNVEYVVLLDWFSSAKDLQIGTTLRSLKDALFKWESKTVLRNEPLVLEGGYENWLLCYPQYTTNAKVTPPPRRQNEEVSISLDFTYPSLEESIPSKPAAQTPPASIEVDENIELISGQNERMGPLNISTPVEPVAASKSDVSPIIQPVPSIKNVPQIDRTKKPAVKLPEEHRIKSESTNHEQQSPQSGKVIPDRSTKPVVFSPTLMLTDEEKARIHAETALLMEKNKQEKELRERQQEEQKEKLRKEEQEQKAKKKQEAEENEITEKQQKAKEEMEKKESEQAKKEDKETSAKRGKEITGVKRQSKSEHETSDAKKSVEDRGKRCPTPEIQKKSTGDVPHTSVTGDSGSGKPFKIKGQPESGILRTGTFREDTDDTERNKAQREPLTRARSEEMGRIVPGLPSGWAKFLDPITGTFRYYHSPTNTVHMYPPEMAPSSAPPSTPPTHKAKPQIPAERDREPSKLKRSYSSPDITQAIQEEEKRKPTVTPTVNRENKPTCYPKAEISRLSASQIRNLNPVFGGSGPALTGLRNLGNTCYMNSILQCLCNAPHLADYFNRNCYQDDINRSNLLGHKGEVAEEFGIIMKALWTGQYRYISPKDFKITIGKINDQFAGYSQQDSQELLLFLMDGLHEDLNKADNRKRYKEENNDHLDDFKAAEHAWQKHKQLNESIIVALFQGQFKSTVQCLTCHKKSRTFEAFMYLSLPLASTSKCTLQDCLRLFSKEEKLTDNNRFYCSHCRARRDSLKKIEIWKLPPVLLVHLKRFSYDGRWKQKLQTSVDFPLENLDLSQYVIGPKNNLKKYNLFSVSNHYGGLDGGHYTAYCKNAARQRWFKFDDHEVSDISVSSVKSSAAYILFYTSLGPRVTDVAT
Procedure, shortened: as §1

[9] = target: USP9X (UniProt Q93008)
Procedure, shortened: as §1

[10] = target: UniProt O00487
Procedure, shortened: as §1

Measured: log2 ratio of Biotin-Ahx-Ub-VS probe labelling

USP46, sequence (P62068 whole entry): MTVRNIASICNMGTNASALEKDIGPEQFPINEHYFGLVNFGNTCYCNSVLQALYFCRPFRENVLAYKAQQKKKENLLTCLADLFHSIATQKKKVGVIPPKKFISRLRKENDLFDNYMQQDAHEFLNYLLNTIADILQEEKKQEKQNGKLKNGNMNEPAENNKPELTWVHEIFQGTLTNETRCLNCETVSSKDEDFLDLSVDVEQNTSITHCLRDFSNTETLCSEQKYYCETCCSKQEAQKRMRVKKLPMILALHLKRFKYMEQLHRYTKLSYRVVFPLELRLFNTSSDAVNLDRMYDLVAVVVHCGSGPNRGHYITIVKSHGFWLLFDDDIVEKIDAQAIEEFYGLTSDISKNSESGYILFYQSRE
USP7, sequence (Q93009 whole entry, looked up): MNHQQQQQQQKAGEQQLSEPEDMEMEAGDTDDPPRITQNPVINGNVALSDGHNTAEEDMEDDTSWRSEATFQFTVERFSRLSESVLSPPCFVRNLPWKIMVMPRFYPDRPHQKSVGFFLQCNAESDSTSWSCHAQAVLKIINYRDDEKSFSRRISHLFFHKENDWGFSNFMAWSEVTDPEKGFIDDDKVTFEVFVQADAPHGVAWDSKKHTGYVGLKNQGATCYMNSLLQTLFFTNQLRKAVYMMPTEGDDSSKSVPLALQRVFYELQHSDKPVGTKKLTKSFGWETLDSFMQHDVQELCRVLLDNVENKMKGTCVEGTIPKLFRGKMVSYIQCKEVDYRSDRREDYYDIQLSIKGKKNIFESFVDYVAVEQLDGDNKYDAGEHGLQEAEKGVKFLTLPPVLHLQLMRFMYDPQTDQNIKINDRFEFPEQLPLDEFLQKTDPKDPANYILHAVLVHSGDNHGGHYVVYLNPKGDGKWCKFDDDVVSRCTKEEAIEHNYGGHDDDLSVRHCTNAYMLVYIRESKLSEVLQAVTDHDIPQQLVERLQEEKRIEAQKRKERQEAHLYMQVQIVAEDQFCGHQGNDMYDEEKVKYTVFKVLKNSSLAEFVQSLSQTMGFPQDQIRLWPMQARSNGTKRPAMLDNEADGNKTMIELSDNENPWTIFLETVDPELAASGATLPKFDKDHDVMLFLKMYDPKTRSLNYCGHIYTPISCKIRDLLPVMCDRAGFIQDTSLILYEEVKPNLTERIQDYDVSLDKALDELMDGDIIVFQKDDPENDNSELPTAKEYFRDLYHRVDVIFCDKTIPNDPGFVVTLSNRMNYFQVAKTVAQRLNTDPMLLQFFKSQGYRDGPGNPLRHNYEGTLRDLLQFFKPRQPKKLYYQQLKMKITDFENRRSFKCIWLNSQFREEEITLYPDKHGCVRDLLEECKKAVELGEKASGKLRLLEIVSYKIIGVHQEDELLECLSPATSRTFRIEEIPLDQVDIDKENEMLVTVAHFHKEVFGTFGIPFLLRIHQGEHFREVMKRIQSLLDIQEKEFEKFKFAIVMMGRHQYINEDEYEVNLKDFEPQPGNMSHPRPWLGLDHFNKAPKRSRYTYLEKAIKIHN
USP9X, sequence (Q93008 whole entry): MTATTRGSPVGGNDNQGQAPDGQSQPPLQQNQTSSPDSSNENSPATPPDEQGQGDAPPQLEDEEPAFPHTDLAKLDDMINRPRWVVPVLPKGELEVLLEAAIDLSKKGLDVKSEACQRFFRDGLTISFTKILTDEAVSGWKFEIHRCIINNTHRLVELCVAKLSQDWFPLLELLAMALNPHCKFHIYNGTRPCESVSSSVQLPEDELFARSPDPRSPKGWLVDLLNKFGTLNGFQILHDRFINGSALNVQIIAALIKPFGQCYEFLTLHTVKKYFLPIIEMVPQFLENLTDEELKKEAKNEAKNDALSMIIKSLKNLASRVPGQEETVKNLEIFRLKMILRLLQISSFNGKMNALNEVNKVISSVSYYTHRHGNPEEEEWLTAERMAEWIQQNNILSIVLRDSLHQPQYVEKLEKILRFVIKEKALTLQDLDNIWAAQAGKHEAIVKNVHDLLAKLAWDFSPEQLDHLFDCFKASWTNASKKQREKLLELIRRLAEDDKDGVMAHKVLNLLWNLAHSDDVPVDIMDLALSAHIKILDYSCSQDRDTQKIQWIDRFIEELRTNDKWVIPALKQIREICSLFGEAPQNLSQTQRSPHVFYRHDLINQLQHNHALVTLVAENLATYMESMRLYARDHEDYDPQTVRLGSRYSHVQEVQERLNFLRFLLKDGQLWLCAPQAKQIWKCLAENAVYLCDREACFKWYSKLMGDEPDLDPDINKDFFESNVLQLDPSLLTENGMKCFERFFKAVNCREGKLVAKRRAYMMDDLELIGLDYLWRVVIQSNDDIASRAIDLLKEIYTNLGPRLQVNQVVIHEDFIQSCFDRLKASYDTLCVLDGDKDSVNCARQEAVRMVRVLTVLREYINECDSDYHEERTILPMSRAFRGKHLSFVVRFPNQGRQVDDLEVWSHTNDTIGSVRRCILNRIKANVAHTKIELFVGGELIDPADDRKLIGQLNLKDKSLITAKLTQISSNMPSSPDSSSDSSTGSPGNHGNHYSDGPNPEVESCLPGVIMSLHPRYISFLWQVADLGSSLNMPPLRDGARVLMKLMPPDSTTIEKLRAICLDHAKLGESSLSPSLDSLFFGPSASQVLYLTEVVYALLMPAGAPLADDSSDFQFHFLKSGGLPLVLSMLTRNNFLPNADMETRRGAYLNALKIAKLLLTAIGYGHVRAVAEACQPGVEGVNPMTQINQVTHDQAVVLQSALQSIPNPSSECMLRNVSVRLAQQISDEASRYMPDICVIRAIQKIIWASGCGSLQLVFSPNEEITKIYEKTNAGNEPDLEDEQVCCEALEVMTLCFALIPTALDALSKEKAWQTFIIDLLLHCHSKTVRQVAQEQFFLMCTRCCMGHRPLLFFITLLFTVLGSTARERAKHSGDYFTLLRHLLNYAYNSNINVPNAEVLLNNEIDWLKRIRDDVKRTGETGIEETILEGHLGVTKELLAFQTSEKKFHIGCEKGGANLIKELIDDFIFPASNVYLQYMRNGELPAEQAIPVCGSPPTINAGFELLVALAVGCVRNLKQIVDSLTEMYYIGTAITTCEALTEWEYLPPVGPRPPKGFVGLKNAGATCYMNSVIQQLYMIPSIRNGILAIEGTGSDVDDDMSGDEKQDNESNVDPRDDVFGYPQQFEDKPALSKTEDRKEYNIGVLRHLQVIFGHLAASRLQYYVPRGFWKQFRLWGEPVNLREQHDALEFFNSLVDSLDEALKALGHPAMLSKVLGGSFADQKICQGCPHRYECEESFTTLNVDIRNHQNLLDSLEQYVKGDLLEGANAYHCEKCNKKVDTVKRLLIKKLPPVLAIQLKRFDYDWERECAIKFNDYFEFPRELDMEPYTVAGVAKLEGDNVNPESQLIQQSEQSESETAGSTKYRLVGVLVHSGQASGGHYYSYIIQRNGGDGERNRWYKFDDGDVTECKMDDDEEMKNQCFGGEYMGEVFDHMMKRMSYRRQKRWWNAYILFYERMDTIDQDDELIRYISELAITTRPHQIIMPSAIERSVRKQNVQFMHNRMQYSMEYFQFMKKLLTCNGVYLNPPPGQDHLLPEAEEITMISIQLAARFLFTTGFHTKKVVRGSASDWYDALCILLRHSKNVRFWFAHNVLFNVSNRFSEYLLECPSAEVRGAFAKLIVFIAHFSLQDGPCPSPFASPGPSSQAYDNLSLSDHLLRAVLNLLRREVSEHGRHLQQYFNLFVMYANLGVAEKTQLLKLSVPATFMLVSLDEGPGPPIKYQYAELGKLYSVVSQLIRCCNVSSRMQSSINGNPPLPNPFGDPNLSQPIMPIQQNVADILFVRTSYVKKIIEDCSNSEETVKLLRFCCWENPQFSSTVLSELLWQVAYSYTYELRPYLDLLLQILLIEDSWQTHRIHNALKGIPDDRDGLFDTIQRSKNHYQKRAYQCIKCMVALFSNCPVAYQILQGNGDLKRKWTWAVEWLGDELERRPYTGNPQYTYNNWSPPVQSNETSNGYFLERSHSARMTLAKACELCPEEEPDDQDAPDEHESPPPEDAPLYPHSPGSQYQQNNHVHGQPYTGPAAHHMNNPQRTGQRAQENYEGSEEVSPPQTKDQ
UniProt O00487, sequence (O00487 whole entry): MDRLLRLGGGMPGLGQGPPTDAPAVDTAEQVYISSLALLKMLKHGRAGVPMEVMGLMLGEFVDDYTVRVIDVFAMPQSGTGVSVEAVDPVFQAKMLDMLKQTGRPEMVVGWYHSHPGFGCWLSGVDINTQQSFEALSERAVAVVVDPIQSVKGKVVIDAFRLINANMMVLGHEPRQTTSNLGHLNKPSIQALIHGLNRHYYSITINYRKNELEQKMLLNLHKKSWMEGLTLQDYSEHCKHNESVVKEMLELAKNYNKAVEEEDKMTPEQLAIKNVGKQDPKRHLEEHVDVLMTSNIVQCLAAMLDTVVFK

O=C(CCl)Nc1cc2c(cc1Cl)OCCO2
inactive: [1] 0.233 | [2] 0.0711 | [3] -0.426 | [5] 0.0658 | [6] 0.291 | [7] -0.216 | [8] -0.226 | [9] -0.246 | [10] -0.0671
active: [4] -1.05
